# Reference: article PMC7862700, “An all-to-all approach to the identification of sequence-specific readers for epigenetic DNA modifications on cytosine”
# Key:
# Test in all cases: DAPPL (digital affinity profiling via proximity ligation, sequencing); 10 mM Tris-HCl pH 7.5, 50 mM NaCl, 1 mM DTT, 4% glycerol, room temperature, 30 min; GST-TFs on glutathione beads, 16-mer random dsDNA library, 0.1% formaldehyde crosslink after washing; high values mean tight binding
# FEV = molecular target: T1, FEV (Homo sapiens, UniProt Q99581 1-238); details: protein: recombinant; tags: N-terminal GST; dsDNA, one strand shown
# T1 sequence: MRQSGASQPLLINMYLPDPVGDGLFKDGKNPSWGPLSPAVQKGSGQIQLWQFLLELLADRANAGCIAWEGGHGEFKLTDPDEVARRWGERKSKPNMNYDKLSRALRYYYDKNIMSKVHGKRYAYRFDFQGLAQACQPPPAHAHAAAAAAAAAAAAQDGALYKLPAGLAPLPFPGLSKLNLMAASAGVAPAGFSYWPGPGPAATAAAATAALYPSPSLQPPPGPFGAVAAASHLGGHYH
# How it was run: (§1)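 GST fusions of human transcription factors were expressed in yeast and captured with glutathione beads. Once given DNA barcodes and pooled alongside a tag-only sample, they were incubated for 30 min at room temperature with 200 nmole of a random double-stranded 16-mer DNA library in Tris/NaCl/DTT/glycerol buffer, then washed, crosslinked (0.1% formaldehyde), proximity-ligated, PCR-amplified and sequenced on an Illumina NextSeq500. The binding signal of each hexamer is its read frequency for a factor divided by its frequency for the tag-only sample.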
# ETV5 = ETV5 (Homo sapiens, UniProt P41161 1-510); details: protein: recombinant; tags: N-terminal GST; dsDNA, one strand shown
# How it was run: as §1
# HSF1 = HSF1 (Homo sapiens, UniProt Q00613 1-529); details: protein: recombinant; tags: N-terminal GST; chain copies: 3; dsDNA, one strand shown
# How it was run: as §1
# SPIC = molecular target: T2, SPIC (Homo sapiens, UniProt Q8N5J4 1-248); details: protein: recombinant; tags: N-terminal GST; dsDNA, one strand shown
# T2 sequence: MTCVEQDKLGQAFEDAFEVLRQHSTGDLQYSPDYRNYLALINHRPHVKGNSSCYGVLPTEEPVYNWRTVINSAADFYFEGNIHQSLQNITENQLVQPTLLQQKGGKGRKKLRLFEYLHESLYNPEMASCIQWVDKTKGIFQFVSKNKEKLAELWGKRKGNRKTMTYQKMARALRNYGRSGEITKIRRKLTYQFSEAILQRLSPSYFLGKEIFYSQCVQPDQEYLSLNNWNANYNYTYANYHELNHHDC
# How it was run: as §1
# ELF4 = ELF4 (Homo sapiens, UniProt Q99607 1-663); details: protein: recombinant; tags: N-terminal GST; dsDNA, one strand shown
# How it was run: as §1
# ELK4 = molecular target: T3, ELK4 (Homo sapiens, UniProt P28324-2 1-405); details: protein: recombinant; tags: N-terminal GST; dsDNA, one strand shown
# T3 sequence: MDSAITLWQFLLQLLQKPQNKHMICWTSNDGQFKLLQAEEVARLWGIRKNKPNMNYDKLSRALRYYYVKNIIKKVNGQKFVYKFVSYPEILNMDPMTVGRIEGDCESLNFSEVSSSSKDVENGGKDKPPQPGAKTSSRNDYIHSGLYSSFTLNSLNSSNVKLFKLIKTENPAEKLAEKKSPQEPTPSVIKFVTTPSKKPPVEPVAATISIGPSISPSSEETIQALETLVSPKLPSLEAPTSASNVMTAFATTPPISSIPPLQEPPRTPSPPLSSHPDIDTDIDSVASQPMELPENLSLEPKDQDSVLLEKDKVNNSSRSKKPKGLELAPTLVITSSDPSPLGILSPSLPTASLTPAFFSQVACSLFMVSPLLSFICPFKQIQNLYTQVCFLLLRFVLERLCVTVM
# How it was run: as §1
# ETV2 = molecular target: T4, ETV2 (Homo sapiens, UniProt O00321 1-342); details: protein: recombinant; tags: N-terminal GST; dsDNA, one strand shown
# T4 sequence: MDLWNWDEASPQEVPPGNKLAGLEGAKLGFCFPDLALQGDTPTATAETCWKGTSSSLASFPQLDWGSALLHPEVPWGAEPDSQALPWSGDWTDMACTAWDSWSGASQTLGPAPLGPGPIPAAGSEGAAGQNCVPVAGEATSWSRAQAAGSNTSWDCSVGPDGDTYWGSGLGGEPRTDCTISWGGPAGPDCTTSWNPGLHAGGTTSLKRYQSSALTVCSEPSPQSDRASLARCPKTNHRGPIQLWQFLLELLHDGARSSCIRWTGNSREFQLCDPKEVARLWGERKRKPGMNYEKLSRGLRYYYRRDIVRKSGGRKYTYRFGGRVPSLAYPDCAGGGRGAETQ
# How it was run: as §1
# ELF3 = molecular target: T5, ELF3 (Homo sapiens, UniProt P78545 1-371); details: protein: recombinant; tags: N-terminal GST; dsDNA, one strand shown
# T5 sequence: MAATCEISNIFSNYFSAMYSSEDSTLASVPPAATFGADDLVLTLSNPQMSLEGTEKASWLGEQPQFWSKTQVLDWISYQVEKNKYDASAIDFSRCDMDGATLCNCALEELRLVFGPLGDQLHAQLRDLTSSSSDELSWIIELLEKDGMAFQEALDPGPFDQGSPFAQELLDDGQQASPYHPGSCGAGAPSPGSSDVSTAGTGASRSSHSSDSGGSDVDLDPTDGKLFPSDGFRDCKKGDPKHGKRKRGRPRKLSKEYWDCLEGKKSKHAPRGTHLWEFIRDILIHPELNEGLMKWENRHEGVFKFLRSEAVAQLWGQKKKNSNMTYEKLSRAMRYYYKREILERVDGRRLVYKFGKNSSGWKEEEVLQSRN
# How it was run: as §1
# CRX = CRX (Homo sapiens, UniProt O43186 1-299); details: protein: recombinant; tags: N-terminal GST; dsDNA, one strand shown
# How it was run: as §1
# ETV1 = ETV1 (Homo sapiens, UniProt P50549 1-477); details: protein: recombinant; tags: N-terminal GST; dsDNA, one strand shown
# How it was run: as §1
# ERF = molecular target: T6, ERF (Homo sapiens, UniProt P50548 1-548); details: protein: recombinant; tags: N-terminal GST; dsDNA, one strand shown
# T6 sequence: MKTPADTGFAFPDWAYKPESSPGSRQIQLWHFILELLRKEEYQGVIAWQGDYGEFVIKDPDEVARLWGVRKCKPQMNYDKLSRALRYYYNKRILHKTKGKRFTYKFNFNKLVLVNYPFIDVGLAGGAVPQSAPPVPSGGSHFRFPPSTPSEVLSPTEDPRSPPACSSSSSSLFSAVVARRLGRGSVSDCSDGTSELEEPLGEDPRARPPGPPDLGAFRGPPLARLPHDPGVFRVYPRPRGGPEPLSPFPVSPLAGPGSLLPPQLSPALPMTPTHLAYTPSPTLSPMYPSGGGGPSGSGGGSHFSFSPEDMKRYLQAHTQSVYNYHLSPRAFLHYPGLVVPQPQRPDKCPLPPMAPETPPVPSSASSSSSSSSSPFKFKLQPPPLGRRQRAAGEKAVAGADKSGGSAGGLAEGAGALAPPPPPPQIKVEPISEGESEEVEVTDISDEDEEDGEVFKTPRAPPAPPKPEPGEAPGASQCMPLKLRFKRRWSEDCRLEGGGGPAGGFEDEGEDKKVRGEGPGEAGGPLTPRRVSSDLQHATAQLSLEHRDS
# How it was run: as §1
# ETV3L = molecular target: T7, ETV3L (Homo sapiens, UniProt Q6ZN32 1-361); details: protein: recombinant; tags: N-terminal GST; dsDNA, one strand shown
# T7 sequence: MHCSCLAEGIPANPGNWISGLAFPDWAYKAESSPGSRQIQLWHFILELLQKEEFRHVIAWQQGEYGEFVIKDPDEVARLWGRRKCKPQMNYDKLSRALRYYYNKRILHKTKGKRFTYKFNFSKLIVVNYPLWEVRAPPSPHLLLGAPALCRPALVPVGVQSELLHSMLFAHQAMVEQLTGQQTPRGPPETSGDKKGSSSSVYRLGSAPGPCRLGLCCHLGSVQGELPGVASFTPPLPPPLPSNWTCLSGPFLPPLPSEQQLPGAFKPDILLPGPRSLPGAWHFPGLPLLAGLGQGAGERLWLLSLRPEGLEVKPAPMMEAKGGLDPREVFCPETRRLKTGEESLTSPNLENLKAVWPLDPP
# How it was run: as §1
# ETS2 = molecular target: T8, ETS2 (Homo sapiens, UniProt P15036 1-469); details: protein: recombinant; tags: N-terminal GST; dsDNA, one strand shown
# T8 sequence: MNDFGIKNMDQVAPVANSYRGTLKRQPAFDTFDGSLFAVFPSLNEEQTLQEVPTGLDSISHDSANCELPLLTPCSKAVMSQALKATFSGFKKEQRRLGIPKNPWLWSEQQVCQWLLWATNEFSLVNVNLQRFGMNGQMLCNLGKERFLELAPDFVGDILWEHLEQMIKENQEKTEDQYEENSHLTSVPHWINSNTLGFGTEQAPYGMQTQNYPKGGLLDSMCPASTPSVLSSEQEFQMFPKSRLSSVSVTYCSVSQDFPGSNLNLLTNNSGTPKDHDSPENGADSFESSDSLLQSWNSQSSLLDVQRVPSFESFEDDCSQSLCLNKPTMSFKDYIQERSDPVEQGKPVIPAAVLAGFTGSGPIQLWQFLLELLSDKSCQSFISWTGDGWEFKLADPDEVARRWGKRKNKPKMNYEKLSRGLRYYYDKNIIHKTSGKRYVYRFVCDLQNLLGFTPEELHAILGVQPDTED
# How it was run: as §1
# SPDEF = molecular target: T9, SPDEF (Homo sapiens, UniProt O95238 1-335); details: protein: recombinant; tags: N-terminal GST; dsDNA, one strand shown
# T9 sequence: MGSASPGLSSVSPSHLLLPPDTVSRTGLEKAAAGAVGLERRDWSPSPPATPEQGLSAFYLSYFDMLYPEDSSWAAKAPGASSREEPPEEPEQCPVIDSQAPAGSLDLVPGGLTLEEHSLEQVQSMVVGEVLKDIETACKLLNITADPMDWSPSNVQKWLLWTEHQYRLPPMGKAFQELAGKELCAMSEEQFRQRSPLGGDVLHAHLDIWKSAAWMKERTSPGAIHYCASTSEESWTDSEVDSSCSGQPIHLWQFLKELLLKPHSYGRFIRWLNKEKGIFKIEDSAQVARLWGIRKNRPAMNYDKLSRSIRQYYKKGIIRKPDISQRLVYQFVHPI
# How it was run: as §1
# ETV7 = molecular target: T10, ETV7 (Homo sapiens, UniProt Q9Y603 1-341); details: protein: recombinant; tags: N-terminal GST; dsDNA, one strand shown
# T10 sequence: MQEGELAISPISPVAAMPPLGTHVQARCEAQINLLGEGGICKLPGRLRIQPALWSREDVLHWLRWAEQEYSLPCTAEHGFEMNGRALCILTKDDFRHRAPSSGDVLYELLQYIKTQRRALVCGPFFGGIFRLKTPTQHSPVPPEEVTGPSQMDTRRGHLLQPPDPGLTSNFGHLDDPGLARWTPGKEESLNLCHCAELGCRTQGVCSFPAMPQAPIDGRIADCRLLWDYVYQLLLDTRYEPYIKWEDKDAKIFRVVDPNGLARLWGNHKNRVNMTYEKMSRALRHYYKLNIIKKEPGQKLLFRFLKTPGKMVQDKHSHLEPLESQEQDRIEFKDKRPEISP
# How it was run: as §1
# ELF5 = molecular target: T11, ELF5 (Homo sapiens, UniProt Q9UKW6-2 1-255); details: protein: recombinant; tags: N-terminal GST; dsDNA, one strand shown
# T11 sequence: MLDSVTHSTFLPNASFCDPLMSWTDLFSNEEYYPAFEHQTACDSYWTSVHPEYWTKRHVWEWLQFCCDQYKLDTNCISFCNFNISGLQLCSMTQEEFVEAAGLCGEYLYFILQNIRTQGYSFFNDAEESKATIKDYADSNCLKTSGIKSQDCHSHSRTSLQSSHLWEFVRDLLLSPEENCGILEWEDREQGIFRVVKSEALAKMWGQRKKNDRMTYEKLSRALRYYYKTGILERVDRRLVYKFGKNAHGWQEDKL
# How it was run: as §1
# ETV3 = molecular target: T12, ETV3 (Homo sapiens, UniProt P41162-2 1-143); details: protein: recombinant; tags: N-terminal GST; dsDNA, one strand shown
# T12 sequence: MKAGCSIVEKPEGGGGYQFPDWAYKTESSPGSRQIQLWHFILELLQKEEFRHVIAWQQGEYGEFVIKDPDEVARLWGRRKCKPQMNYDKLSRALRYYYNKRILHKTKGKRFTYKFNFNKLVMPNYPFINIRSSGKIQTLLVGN
# How it was run: as §1
# ETV6 = ETV6 (Homo sapiens, UniProt P41212 1-452); details: protein: recombinant; tags: N-terminal GST; dsDNA, one strand shown
# How it was run: as §1
# Chain of ETV1 (P50549 whole entry): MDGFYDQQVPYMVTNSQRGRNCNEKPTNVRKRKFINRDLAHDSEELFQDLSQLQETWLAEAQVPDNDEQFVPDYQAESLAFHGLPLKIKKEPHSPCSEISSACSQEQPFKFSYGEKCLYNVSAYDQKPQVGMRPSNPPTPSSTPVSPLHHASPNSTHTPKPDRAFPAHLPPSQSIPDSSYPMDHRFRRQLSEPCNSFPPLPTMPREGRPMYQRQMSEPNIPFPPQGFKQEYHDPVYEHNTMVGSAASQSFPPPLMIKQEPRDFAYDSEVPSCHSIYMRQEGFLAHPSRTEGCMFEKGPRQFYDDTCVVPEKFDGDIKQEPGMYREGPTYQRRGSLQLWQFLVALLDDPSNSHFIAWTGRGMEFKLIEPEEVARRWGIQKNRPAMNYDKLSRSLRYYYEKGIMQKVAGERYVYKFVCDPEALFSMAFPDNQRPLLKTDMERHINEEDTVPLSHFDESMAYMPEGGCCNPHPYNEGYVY
# Chain of ETV6 (P41212 whole entry): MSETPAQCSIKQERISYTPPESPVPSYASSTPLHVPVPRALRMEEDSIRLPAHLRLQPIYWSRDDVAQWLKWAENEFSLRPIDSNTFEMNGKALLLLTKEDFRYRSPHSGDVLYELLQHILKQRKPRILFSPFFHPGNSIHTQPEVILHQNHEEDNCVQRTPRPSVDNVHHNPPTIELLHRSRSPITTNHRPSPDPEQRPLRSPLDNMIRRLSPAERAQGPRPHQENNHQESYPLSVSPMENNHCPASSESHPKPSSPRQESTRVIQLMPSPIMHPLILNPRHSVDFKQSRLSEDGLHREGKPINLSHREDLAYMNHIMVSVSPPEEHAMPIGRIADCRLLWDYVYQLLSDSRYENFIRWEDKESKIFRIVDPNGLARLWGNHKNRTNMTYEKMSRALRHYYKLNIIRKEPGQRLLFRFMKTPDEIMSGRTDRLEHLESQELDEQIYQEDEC
# Chain of CRX (O43186 whole entry): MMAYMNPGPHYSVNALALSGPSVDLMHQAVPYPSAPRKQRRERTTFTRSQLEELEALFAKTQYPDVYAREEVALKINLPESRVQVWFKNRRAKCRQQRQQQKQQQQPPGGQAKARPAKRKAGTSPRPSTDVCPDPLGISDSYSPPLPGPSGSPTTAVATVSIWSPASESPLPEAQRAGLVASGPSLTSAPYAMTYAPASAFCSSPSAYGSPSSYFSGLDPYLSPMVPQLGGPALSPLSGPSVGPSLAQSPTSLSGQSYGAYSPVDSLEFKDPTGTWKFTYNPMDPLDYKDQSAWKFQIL
# Chain of ETV5 (P41161 whole entry): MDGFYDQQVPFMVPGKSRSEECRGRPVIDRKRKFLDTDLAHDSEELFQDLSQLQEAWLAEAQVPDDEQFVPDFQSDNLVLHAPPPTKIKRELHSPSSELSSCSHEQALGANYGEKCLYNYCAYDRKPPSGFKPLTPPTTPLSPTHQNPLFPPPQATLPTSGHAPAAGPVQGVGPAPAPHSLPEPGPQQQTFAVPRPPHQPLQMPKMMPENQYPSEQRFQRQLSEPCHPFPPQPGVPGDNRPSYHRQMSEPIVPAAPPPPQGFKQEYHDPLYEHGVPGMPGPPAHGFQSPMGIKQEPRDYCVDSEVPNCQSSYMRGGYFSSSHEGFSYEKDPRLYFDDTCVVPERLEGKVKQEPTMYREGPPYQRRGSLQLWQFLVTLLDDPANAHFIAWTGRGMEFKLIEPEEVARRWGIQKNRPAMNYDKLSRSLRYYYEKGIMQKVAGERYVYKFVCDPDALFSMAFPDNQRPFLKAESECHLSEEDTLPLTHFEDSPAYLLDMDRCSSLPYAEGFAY
# Chain of HSF1 (Q00613 whole entry): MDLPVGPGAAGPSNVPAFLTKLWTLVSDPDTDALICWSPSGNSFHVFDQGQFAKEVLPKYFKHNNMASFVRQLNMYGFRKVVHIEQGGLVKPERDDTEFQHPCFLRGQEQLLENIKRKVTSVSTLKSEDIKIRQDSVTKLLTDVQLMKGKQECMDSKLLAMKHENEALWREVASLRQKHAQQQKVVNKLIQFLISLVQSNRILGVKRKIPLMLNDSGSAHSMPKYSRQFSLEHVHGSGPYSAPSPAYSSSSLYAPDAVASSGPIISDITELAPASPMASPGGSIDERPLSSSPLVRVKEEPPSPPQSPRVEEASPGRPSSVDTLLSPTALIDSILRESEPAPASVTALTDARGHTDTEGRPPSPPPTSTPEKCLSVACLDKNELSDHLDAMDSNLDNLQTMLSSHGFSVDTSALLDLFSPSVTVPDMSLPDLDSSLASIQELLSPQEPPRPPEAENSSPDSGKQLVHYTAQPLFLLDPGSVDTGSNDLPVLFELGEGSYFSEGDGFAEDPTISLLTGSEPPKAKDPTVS
# Chain of ELF4 (Q99607 whole entry): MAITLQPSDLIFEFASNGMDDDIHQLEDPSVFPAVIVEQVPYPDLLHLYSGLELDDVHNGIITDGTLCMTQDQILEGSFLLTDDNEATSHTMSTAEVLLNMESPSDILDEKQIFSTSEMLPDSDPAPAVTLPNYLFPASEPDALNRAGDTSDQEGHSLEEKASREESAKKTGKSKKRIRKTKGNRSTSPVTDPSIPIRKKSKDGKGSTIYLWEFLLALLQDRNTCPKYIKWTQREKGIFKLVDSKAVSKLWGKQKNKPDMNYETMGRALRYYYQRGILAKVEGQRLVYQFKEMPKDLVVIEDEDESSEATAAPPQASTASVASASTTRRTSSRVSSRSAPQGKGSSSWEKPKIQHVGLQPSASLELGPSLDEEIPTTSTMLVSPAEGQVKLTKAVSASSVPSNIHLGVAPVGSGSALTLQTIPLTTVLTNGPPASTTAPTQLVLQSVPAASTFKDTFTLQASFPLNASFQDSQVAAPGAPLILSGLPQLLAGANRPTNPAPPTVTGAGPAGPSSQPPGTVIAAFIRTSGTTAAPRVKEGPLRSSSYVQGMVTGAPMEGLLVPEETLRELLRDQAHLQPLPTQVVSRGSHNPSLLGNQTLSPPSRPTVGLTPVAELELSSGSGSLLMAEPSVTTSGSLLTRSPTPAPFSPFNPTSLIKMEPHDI
sequence,measurement,setting,value
TTACCA,binding signal,FEV,"1.09 fold enrichment (6-mer frequency, TF over GST control)"
same,binding signal,ETV5,"1.04 fold enrichment (6-mer frequency, TF over GST control)"
same,binding signal,HSF1,"1.47 fold enrichment (6-mer frequency, TF over GST control)"
same,binding signal,SPIC,"1.09 fold enrichment (6-mer frequency, TF over GST control)"
same,binding signal,ELF4,"1.04 fold enrichment (6-mer frequency, TF over GST control)"
same,binding signal,ELK4,"1.04 fold enrichment (6-mer frequency, TF over GST control)"
same,binding signal,ETV2,"1.13 fold enrichment (6-mer frequency, TF over GST control)"
same,binding signal,ELF3,"1.1 fold enrichment (6-mer frequency, TF over GST control)"
same,binding signal,CRX,"1.74 fold enrichment (6-mer frequency, TF over GST control)"
same,binding signal,ETV1,"1.05 fold enrichment (6-mer frequency, TF over GST control)"
same,binding signal,ERF,"1.07 fold enrichment (6-mer frequency, TF over GST control)"
same,binding signal,ETV3L,"1.07 fold enrichment (6-mer frequency, TF over GST control)"
same,binding signal,ETS2,"1.13 fold enrichment (6-mer frequency, TF over GST control)"
same,binding signal,SPDEF,"1.09 fold enrichment (6-mer frequency, TF over GST control)"
same,binding signal,ETV7,"1.12 fold enrichment (6-mer frequency, TF over GST control)"
same,binding signal,ELF5,"1.04 fold enrichment (6-mer frequency, TF over GST control)"
same,binding signal,ETV3,"1.16 fold enrichment (6-mer frequency, TF over GST control)"
same,binding signal,ETV6,"1.07 fold enrichment (6-mer frequency, TF over GST control)"
